Data published in PubChem BioAssay AID434973 (Sanford-Burnham Center for Chemical Genomics, 2010).
Among all 330,000 compounds or so, about 4,900 (1.5%) were called active. Only a selection was taken, and actives are over-represented in it overall. Values without a mark were called inactive.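 How the source made its calls: active means inhibition above about 50% at the single test dose (limit read from the data); inactive means the rest.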

Each molecule was assayed against Sentrin-specific protease 7 (Homo sapiens) (UniProt Q9BQF6) (assay: blockers of human SENP7 peptidase activity – biochemical, luminescence, uHTS, primary screen (AID 434973;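 further: plate controls were DMSO with enzyme for no effect and no enzyme buffer wells for full effect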)). Settings: recombinant SENP7, Z-RLRGG-aminoluciferin luminescence, 40 min; at 5 µM; hits give high values.

Question: Which inhibition does the source give for `COc1cc(Cn2c(N)c(C(=O)NCc3ccco3)c3nc4ccccc4nc32)cc(OC)c1OC` here?
Answer: 80.7% (active)

Question: With `CCOC(=O)c1c(N)n(CCN2CCOCC2)c2nc3ccccc3nc12` as the molecule, how does the inhibition read?
Answer: 0.976%

Question: Which inhibition does the source give for `NCC(O)c1ccc(O)cc1` (stereo not given) here?
Answer: -7.28%

Question: `Cc1nc2ccc(N3CCN(C)CC3)cc2nc1C` was tested. Which inhibition did it give?
Answer: -4.82%

Question: Which inhibition does the source give for `COc1cccc(-c2nc3ccc(N4CCN(C)CC4)cc3[nH]2)c1` here?
Answer: 57.6% (active)

Question: `Cc1ccc(C)c(NC2=NCCCS2)c1` was tested. Which inhibition did it give?
Answer: 5.92%

Question: `COc1ccc(N=Cc2c(O)n(C)c(=O)[nH]c2=O)cc1` was tested. Which inhibition did it give?
Answer: 22.6%

Question: `CCOC(=O)C(O)(c1ccc(N)c(OC)c1)C(F)(F)F` (stereo not given) was tested. Which inhibition did it give?
Answer: 3.48%

Question: For `CN1CCN(c2cc(N3CCNCC3)ccc2[N+](=O)[O-])CC1`, which inhibition is on record?
Answer: 6.98%

Question: How did the inhibition turn out when `CCOC(=O)c1c(N)n(Cc2ccccc2)c2nc3ccccc3nc12` was run?
Answer: 13%
